Inconclusive results are not listed. A call without a number means that no potency is given here. The source made the active and inactive calls. Unless noted, calls follow the shape of the full dose curve.
Assays:
[1] = Nuclear factor erythroid 2-related factor 2/antioxidant responsive element (Nrf2/ARE) small molecule agonists: qHTS cell viability counter screen in human keratinocytes (AID 1919968; active = well fitted cell-killing curve with a large enough effect in the repeat runs; also: nearly all actives have a fitted effect of over 55% in size; also: potency is read from the fitted curve at half-maximal effect)
Method in brief: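 Cells of the KeratinoSens line were plated at 1,500 per well and left for 5 h before compound transfer from DMSO stocks. After a 23 h incubation (37 C, 5% CO2), CellTiter-Fluor was added. Signal was taken as fluorescence intensity 1 h later.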

[2] = target: Gonadotropin-releasing hormone receptor (Homo sapiens) (UniProt P30968); test: Human gonadotropin-releasing hormone receptor (GnRHR) small molecule agonists, calcium flux assay in GnRHR-HEK293 cells (AID 1920063); also: nearly all actives have a fitted effect of over 35% in size
Method in brief: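 Compounds dissolved in DMSO are pin-transferred onto dye-loaded GnRHR-HEK293 cells, which were seeded 18 h before at 37 C/5% CO2. Calcium signal is read as fluorescence intensity at 1 s intervals for 3 min.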

[3] = G protein-coupled receptor (GPCR) small molecule agonists, calcium flux assay: HEK293 wild type cell line counter screen (AID 1920065)
Method in brief: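 Tox21 10K compounds, 15 concentrations each in triplicate, pin-transferred in DMSO onto dye-loaded cells; kinetic read at 480/540 nm for 3 min, 1 s intervals.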

[4] = p53 small molecule agonists, cell-based qHTS assay with human liver microsomes (AID 1963577);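 also: p53 response element beta-lactamase reporter cells with liver microsomes plus NADPH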
Method in brief: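 16 h, 37 C exposure of p53RE-bla cells to compounds with human liver microsomes and NADPH (0.5 mg/mL final each); detection via LiveBLAzer mixture, 2 h dark at room temperature.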

[5] = p53 small molecule agonists, cell-based qHTS assay with human liver microsomes: qHTS cell viability counter screen (AID 1963579); also: nearly all actives have a fitted effect of over 45% in size; also: potency is read from the fitted curve at half-maximal effect
Method in brief: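 In this multiplexed counter screen, the reporter plates were subsequently treated with CellTiter-Glo so that cell viability, reflected by luminescence, could be recorded for p53RE-bla cells dosed 16 h with compounds under microsomal activation (HLM and NADPH).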

[6] = p53 small molecule agonists, cell-based qHTS assay with rat liver microsomes: qHTS cell viability counter screen (AID 1963580); also: nearly all actives have a fitted effect of over 45% in size
Method in brief: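 Rat liver microsome (0.5 mg/mL final) and NADPH (0.5 mg/mL final) co-incubation with compounds for 16 h at 37 C on HCT-116 p53RE-bla cells; cytotoxicity taken from intracellular ATP luminescence.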

[7] = p53 small molecule agonists, cell-based qHTS assay (AID 1963582; active = well fitted activation curve with a large enough effect in the signal ratio in the repeat runs, not every such curve was filed as active; the % refers to the signal ratio)
Method in brief: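 16 h compound exposure (37 C) of p53 response element–bla cells, preceded by 5 h recovery at 37 C/5% CO2; read-out via LiveBLAzer B/G FRET substrate, 2 h RT, fluorescence intensity.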

[8] = target: 5-hydroxytryptamine receptor 2A (Homo sapiens) (UniProt P28223); test: 5-hydroxytryptamine receptor 2A (HTR2A) small molecule antagonists, cell-based qHTS assay (AID 1963586); also: nearly all actives have a fitted effect of over 45% in size
Method in brief: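 CHO cells stably expressing human HTR2A were plated for 18 h at 37 C, then loaded with calcium dye for 1 h. Compounds were preincubated 5 min at room temperature before DOI (4 nM solution) was added. Kinetic fluorescence was read for 3 min.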

[9] = target: 5-hydroxytryptamine receptor 2A (Homo sapiens) (UniProt P28223); test: 5-hydroxytryptamine receptor 2A (HTR2A) small molecule agonists, cell-based qHTS assay (AID 1963587); also: nearly all actives have a fitted effect of over 30% in size
Method in brief: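 Kinetic calcium-flux fluorescence (2 min, 1 sec intervals) after compound addition in agonist mode. HTR2A-CHO cells were cultured 18 h, then dye-loaded 1 h at 37 C.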

[10] = target: Muscarinic acetylcholine receptor M1 (Homo sapiens) (UniProt P11229); test: Cholinergic receptor muscarinic 1 (CHRM1) small molecule antagonists, cell-based qHTS assay (AID 1963588); also: nearly all actives have a fitted effect of over 40% in size; also: potency is read from the fitted curve at half-maximal effect
Method in brief: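 Compounds were tested at 15 concentrations in three independent runs. Dye-loaded CHRM1-CHO cells were exposed 5 min at room temperature before stimulation by acetylcholine added at 50nM. Intracellular calcium was read kinetically on FDSS for 3 min.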

[11] = target: Muscarinic acetylcholine receptor M1 (Homo sapiens) (UniProt P11229); test: Cholinergic receptor muscarinic 1 (CHRM1) small molecule agonists, cell-based qHTS assay (AID 1963589); also: nearly all actives have a fitted effect of over 35% in size
Method in brief: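 Homogeneous fluorescence calcium flux, agonist mode. Human M1-expressing CHO cells; compound dosed at 15 concentrations, three independent runs; signal sampled every 1 sec.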

[12] = cAMP Responsive Elements (CRE) small molecule agonists, cell-based qHTS assay (AID 1963590)
Method in brief: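 HEK 293T cells stably bearing CRE-bla were plated at 2,000 cells per well and rested 18 h. Compounds, positive controls or DMSO were added for 3 h at 37 C. LiveBLAzer B/G substrate was then loaded for 2 h at room temperature.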

[13] = cAMP Responsive Elements (CRE) small molecule antagonists, cell-based qHTS assay (AID 1963591; active = well fitted inhibition curve with a large enough effect in the signal ratio in the repeat runs, not every such curve was filed as active; the % refers to the signal ratio)
Method in brief: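 First, CRE-bla HEK293T cells settled 18 h at 37 C. Next, compound and 0.25 uM final NKH477 were applied for 3 h. Last, LiveBLAzer B/G substrate was loaded for 2 h at room temperature.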

[14] = target: Beta-2 adrenergic receptor (Homo sapiens) (UniProt P07550); test: Adrenergic beta2 receptor (ADRB2) small molecule antagonists, cell-based qHTS assay (AID 1963592); also: series mostly up to about 92 µM; nearly all actives have a fitted effect of over 50% in size
Method in brief: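 Assay format: CHO-ADRB2 cells, 18-20hr seeding at 37C/5% CO2, then compound plus 1nM isoproterenol agonist mix for 0.5hr RT. Homogeneous time-resolved fluorescence cAMP detection after 1hr, expressed as 665/615 nm ratio.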

[15] = target: D(2) dopamine receptor (Homo sapiens) (UniProt P14416); test: Dopamine D2 receptor (DRD2) small molecule agonists, cell-based qHTS assay (AID 1963594); also: nearly all actives have a fitted effect of over 35% in size
Method in brief: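 cAMP accumulation in DRD2-HEK293 cells measured by HTRF after 1 h detection; compounds added 10 min before NKH477 (200nM […]) forskolin-analogue stimulation, 30 min at room temperature, with Ro20-1724 present at 0.1 mM final.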

[16] = target: D(2) dopamine receptor (Homo sapiens) (UniProt P14416); test: Dopamine D2 receptor (DRD2) small molecule antagonists, cell-based qHTS assay (AID 1963595; active = well fitted inhibition curve with a large enough effect in the signal ratio in the repeat runs, with a control signal flat; the % refers to the signal ratio; also: potency is read from the fitted curve at half-maximal effect)
Method in brief: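 Human DRD2 antagonist qHTS measuring cAMP by HTRF. The cells are exposed to compound for 10 min, then to NKH477 (200 nM) and quinpirole (12 nM) for 30 min at RT, with Ro20-1724 (0.1 mM) present throughout.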

[17] = p53 small molecule agonists, cell-based qHTS assay with rat liver microsomes (AID 1963578)
Method in brief: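 With rat liver microsomes and NADPH present (0.5 mg/mL final each), p53RE-bla cells are treated with compound for 16 h at 37 C. LiveBLAzer detection mixture is then applied for 2 h at room temperature in the dark.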

[18] = p53 small molecule agonists, cell-based qHTS assay: qHTS cell viability counter screen (AID 1963581); also: nearly all actives have a fitted effect of over 45% in size
Method in brief: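 ATP content measured by luminescence in HCT-116 p53RE-bla cells treated 16 h at 37 C, same wells as the reporter screen.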

[19] = target: Beta-2 adrenergic receptor (Homo sapiens) (UniProt P07550); test: Adrenergic beta2 receptor (ADRB2) small molecule agonists, cell-based qHTS assay (AID 1963593);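 also: CHO cells stably overexpressing human ADRB2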
Method in brief: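 CHO cells stably over-expressing ADRB2 were plated overnight at 37C, then dosed with compounds plus a stimulation mix containing 100uM IBMX and 25uM Ro-20-1724 for 0.5hr at room temperature. cAMP was measured by HTRF competition, 1hr.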

Chain of 5-hydroxytryptamine receptor 2A (Homo sapiens) (P28223 whole entry, looked up): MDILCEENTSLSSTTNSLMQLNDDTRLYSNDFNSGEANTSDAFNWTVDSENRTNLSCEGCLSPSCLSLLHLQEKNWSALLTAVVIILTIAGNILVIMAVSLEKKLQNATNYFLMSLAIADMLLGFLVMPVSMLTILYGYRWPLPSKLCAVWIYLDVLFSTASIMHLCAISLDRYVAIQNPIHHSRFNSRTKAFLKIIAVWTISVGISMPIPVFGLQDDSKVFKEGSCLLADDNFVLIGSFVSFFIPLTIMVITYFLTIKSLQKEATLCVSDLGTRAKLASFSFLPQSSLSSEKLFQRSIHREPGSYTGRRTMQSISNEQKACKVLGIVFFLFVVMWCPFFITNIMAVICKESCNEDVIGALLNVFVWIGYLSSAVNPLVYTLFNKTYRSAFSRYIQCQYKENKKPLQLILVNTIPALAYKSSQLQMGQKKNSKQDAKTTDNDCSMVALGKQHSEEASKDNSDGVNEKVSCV
Chain of Muscarinic acetylcholine receptor M1 (Homo sapiens) (P11229 whole entry, looked up): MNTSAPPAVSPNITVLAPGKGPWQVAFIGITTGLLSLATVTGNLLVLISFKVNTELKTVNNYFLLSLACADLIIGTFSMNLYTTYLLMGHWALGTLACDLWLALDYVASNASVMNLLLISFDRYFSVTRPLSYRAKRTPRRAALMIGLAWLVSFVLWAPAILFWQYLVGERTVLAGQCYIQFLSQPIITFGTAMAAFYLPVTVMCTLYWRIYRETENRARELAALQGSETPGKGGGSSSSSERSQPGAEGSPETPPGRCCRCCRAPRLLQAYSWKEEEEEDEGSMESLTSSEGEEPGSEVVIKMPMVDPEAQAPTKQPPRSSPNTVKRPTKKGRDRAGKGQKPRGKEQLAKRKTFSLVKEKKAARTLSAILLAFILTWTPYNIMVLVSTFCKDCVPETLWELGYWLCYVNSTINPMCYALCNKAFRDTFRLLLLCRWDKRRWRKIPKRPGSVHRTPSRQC
Chain of Gonadotropin-releasing hormone receptor (Homo sapiens) (P30968 whole entry, looked up): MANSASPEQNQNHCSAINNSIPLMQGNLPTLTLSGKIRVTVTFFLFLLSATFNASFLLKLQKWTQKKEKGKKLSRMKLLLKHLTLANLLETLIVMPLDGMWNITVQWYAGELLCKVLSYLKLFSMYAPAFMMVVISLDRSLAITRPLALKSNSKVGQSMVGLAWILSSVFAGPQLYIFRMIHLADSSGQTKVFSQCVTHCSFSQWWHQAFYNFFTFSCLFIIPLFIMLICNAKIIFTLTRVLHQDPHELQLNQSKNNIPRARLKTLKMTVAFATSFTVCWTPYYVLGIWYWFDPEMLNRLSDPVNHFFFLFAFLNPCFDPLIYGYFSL
Chain of Beta-2 adrenergic receptor (Homo sapiens) (P07550 whole entry, looked up): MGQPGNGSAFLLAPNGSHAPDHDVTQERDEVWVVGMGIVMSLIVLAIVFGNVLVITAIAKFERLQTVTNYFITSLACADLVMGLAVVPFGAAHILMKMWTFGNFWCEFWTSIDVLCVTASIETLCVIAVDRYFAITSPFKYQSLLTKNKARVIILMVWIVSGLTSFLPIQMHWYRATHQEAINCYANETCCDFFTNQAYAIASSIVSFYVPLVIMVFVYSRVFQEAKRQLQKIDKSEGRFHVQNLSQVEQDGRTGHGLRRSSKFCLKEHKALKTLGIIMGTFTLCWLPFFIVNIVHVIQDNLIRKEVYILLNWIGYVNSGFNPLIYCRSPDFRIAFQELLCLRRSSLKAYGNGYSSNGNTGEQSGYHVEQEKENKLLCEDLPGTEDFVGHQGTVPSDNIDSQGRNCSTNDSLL
Chain of D(2) dopamine receptor (Homo sapiens) (P14416 whole entry, looked up): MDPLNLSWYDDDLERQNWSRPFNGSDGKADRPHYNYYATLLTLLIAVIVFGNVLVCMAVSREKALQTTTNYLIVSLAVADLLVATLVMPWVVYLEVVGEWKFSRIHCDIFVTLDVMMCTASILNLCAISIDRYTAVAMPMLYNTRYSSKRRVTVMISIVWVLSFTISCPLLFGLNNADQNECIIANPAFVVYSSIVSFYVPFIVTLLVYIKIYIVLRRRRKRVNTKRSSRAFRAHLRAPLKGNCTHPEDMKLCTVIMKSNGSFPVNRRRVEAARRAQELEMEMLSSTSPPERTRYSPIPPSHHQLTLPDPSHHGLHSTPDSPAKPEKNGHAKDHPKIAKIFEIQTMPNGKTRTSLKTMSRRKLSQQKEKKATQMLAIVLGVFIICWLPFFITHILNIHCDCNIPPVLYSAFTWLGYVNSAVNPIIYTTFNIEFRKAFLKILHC

Row | Compound | Potency [1] | Potency [2] | Potency [3] | Potency [4] | Potency [5] | Potency [6] | Potency [7] | Potency [8] | Potency [9] | Potency [10] | Potency [11] | Potency [12] | Potency [13] | Potency [14] | Potency [15] | Potency [16] | Potency [17] | Potency [18] | Potency [19]
1 | CCCCC(CC)CNC(=O)CC(C)OC(=O)CCC(=O)O (stereo not drawn) | inactive | inactive | inactive | inactive | inactive | inactive | inactive | inactive | inactive | inactive | inactive | inactive | inactive | inactive | inactive | inactive |  |  | 
2 | CC(CN)CCCN (stereo not drawn) | inactive | inactive | inactive | inactive | inactive | inactive | inactive | inactive | inactive | inactive | inactive | inactive | inactive | inactive | inactive | inactive |  |  | 
3 | CCCCCCCCCC[N+](C)(CCCCCCCCCC)CCC[Si](OC)(OC)OC | 21.7 µM (active) | inactive | inactive |  | 36.3 µM (active) |  |  | inactive | inactive | inactive | inactive |  |  | inactive | inactive |  |  |  | 
4 | C[C@@H]1C[C@H]2O[C@@]3(O[C@@H]2C(C)(C)O)[C@H](O)[C@@]2(C)[C@@H]4CC[C@H]5C(C)(C)[C@@H](O[C@@H]6OC[C@@H](O)[C@H](O)[C@H]6O)CC[C@@]56C[C@@]46CC[C@]2(C)[C@@H]13 | inactive | inactive | inactive | inactive | inactive | inactive |  |  | inactive | inactive | inactive |  |  | inactive | inactive | inactive | inactive | inactive | 
5 | CN(C)c1ccc(C=O)cc1 | inactive | inactive | inactive | inactive | inactive |  | inactive |  | inactive | inactive | inactive | inactive | inactive | inactive | inactive | inactive | inactive | inactive | inactive
6 | Cc1nc2sccn2c(=O)c1CCN1CCC(=C(c2ccc(F)cc2)c2ccc(F)cc2)CC1 | 26.6 µM (active) | inactive | inactive |  |  | inactive |  |  | inactive | 2.59 µM (active) | inactive |  |  | inactive | inactive | 26.6 µM (active) | inactive | inactive | 
7 | N/C(=N\N=C\c1ccc(Cl)cc1)N/N=C/c1ccc(Cl)cc1 | 26.6 µM (active) | inactive | inactive |  | inactive | inactive | inactive | inactive | inactive | inactive | inactive |  |  | inactive | inactive |  | inactive | inactive | 
8 | Oc1ccc(Cc2ccccc2)cc1 | inactive | inactive | inactive | inactive |  | inactive | inactive | inactive |  | inactive | inactive |  |  | inactive | inactive | inactive | inactive | inactive | inactive
9 | COC(OC)(C(=O)c1ccccc1)c1ccccc1 | inactive | inactive | inactive |  | inactive | inactive |  |  | inactive | inactive | inactive | inactive | inactive | inactive |  | inactive |  | inactive | inactive

— PubChem BioAssay (Tox21)
